# Measured values taken from ChEMBL document CHEMBL5308504, “Tm Shift (DSF) assay results for EUbOPEN Chemogenomics Library” (2023).
# “And” between values parts separate entries of the source, which are not always exact repeats. Equal values may be shown once.
# How the values were obtained:
# Conditions in all cases: Compound concentration 20.0 uM, Protein concentration 2.0 uM, Result type QC Liability
# [1] = molecular target: Tyrosine-protein kinase ABL1 (Homo sapiens) (UniProt P00519)
# [2] = molecular target: Cyclin-dependent kinase 2 (Homo sapiens) (UniProt P24941)
# [3] = molecular target: Casein kinase I isoform delta (Homo sapiens) (UniProt P48730)
# [4] = molecular target: Glycogen synthase kinase-3 beta (Homo sapiens) (UniProt P49841)
# [5] = molecular target: Mitogen-activated protein kinase 1 (Homo sapiens) (UniProt P28482)
# [6] = molecular target: T1, Aurora kinase A (Homo sapiens) (UniProt O14965)
# T1 sequence (whole entry): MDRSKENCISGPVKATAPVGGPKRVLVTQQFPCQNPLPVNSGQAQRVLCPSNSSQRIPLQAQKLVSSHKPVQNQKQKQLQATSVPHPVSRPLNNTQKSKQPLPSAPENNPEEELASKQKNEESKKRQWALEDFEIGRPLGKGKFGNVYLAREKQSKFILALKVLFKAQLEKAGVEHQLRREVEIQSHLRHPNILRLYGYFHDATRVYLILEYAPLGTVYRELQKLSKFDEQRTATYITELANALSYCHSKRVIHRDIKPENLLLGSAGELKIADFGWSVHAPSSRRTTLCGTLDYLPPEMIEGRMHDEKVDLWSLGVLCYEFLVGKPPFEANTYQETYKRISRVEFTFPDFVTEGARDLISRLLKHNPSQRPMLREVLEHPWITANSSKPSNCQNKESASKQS
# Sequence of Mitogen-activated protein kinase 1 (Homo sapiens) (P28482 whole entry): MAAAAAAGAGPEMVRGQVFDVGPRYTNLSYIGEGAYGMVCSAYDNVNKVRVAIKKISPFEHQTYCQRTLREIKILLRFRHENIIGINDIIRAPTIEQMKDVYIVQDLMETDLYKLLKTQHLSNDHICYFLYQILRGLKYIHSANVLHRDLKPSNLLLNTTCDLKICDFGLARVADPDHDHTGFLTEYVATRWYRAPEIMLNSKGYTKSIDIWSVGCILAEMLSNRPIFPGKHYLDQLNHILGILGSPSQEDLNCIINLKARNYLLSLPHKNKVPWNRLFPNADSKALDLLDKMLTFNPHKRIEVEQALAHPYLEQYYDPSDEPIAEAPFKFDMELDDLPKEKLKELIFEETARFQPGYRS
# Sequence of Casein kinase I isoform delta (Homo sapiens) (P48730 whole entry, looked up, canonical isoform): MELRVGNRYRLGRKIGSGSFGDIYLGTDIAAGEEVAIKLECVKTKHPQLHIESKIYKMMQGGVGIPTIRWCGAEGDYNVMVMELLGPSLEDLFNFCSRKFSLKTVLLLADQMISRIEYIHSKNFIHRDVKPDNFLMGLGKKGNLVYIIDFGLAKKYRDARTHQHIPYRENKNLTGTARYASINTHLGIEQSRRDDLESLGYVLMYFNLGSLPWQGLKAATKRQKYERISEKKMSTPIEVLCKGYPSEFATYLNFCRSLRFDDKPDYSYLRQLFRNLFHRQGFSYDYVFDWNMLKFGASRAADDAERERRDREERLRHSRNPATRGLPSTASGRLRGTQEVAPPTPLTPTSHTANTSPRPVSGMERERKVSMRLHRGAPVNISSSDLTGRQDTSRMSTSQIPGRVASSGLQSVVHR
# Sequence of Glycogen synthase kinase-3 beta (Homo sapiens) (P49841 whole entry, looked up): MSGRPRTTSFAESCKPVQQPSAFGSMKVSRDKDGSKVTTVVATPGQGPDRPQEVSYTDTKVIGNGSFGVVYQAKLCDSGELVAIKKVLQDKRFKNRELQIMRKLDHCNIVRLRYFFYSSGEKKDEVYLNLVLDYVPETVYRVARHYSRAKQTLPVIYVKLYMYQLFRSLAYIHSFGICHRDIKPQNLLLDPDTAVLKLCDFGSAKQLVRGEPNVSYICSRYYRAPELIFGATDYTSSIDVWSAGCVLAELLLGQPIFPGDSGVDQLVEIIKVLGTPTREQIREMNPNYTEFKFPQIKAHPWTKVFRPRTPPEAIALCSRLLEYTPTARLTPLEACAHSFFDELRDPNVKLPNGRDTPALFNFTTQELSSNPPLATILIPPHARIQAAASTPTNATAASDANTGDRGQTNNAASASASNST
# Sequence of Tyrosine-protein kinase ABL1 (Homo sapiens) (P00519 whole entry): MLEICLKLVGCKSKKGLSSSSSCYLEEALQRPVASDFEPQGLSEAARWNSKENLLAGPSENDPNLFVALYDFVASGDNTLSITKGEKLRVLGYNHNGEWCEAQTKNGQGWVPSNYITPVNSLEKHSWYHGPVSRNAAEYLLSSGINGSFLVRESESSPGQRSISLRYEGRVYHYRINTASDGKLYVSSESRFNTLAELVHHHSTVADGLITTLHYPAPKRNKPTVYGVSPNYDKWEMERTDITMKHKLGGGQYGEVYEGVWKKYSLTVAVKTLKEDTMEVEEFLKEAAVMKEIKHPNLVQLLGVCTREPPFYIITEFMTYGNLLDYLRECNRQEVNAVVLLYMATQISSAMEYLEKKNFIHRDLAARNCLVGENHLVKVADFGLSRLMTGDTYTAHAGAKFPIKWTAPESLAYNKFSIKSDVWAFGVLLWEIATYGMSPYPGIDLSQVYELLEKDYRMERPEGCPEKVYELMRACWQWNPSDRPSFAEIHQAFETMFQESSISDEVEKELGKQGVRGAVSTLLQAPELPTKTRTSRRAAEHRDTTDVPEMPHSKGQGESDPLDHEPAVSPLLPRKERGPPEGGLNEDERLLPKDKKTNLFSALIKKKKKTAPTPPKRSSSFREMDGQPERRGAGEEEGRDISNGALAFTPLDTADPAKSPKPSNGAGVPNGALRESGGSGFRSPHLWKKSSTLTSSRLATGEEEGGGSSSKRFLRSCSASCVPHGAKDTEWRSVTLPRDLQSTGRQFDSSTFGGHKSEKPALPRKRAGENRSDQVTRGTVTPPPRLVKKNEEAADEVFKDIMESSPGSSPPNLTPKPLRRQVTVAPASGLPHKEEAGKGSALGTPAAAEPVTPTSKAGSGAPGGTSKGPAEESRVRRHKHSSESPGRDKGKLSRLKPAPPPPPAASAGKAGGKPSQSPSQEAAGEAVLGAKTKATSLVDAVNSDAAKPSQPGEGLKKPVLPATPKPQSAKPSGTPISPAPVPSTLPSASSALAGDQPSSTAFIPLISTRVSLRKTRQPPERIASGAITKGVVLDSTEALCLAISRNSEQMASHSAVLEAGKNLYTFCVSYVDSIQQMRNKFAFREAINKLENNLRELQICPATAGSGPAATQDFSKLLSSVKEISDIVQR
Structure (SMILES),ΔTm [1],ΔTm [2],ΔTm [3],ΔTm [4],ΔTm [5],ΔTm [6]
Clc1cccc(Nc2nccc(NCCCN3CCOCC3)n2)c1,1.3 °C,1.43 °C,0.64 °C,5.39 °C,0.32 °C,2.47 °C
CCC(F)(F)c1cc(N2CCC(S(C)(=O)=O)CC2)nc2sc(C(N)=O)c(N)c12,0.45 °C and 1.08 °C and 2.55 °C,0.38 °C and 0.74 °C and 0.49 °C,1.03 °C and 1.35 °C and 2.12 °C,0.35 °C and -0.21 °C and 1.09 °C,0.45 °C and 0.46 °C and 0.62 °C,0.98 °C and 0.42 °C and 1.33 °C
CN(C)[C@H]1CC[C@H](Nc2ncc3ncnc(Nc4ccc(F)c(Cl)c4)c3n2)CC1,3.21 °C,1.27 °C,1.07 °C,1.75 °C,0.51 °C,0.2 °C
O=C(Nc1snnc1C(=O)Nc1ccc(N2CCCC2)cc1)c1cncc(C(F)(F)F)c1,0.66 °C,0.59 °C,1.04 °C,-1.38 °C,0.03 °C,-0.75 °C
COc1c(-c2cn(C3CCC(=O)NC3=O)nn2)csc1C(=O)N1CCCC1 (stereo not given),0.22 °C,0.04 °C,0 °C,-0.65 °C,0.26 °C,-1.14 °C
CN(CCCCCCC1=C(c2cc(F)cc(F)c2)CCCc2cc(O)ccc21)CCCCS(=O)(=O)CCCC(F)(F)F,-0.9 °C,-0.47 °C,0.28 °C,0 °C,-9.1 °C,0.84 °C
CCCCOc1c(C(=O)c2c(F)cc(C)cc2F)c[nH]c2nncc1-2,0.35 °C,2.95 °C,0.13 °C,0.42 °C,0.05 °C,0.96 °C
COc1cc(-c2cc([C@H](O)C3CC3)n3ncnc(N)c23)ccc1CO,9.08 °C,0.4 °C,4.52 °C,0.91 °C,0.82 °C,1.06 °C
FC(F)c1cncc(-c2ccc3ncc4nnc(C5=CCCOCC5)n4c3c2)c1,0.89 °C,0.55 °C,0.33 °C,2.58 °C,0.41 °C,1.62 °C
C[C@@H]1OCC2(CCN(c3cnc(Sc4ccnc(N)c4Cl)c(N)n3)CC2)[C@@H]1N,0.58 °C,0.91 °C,-0.25 °C,0.28 °C,0.06 °C,-0.32 °C
COC(=O)c1sccc1S(=O)(=O)Nc1ccc(Nc2ccccc2)cc1OC,0.48 °C,0.72 °C,0.45 °C,-0.37 °C,-2.78 °C,-2.34 °C
COc1ccc(CC[C@@H](OC(=O)[C@@H]2CCCCN2C(=O)[C@H](c2cc(OC)c(OC)c(OC)c2)C2CCCCC2)c2cccc(OCCN3CCOCC3)c2)cc1OC,-1.71 °C,-1.5 °C,-2.54 °C,-2.19 °C,-0.05 °C,-0.45 °C
CCc1ccccc1C(=O)Nc1n[nH]c2c(C)c(F)c(C3C(C#N)=C(C)N(C)C(C)=C3C#N)cc12,0.41 °C,1.35 °C,0.67 °C,8.17 °C,0.38 °C,5.56 °C
N=C(N)Nc1cc(C2CCNCC2)cc(C(F)(F)F)c1,0.05 °C,0.64 °C,0.15 °C,-0.15 °C,0.15 °C,-0.12 °C
COCCNC1CCC(Nc2cc(-c3csc(NCC4(C#N)CCOCC4)n3)c(Cl)cn2)CC1 (stereo not given),0.32 °C,1.7 °C,2.18 °C,6.51 °C,0.43 °C,1.44 °C
CN(C)CCCN1c2ccccc2Sc2ccc(Cl)cc21,0.03 °C,0.8 °C,0.05 °C,-0.47 °C,0.34 °C,-0.47 °C
Cc1cc(OCc2nc3ccccc3s2)ccc1NC(=O)Nc1ccc(Cl)c(Cl)c1,0.33 °C,1.38 °C,-0.26 °C,-1.81 °C,-0.19 °C,0.13 °C
Cc1n[nH]c2ncc(C(=O)N3CCC[C@H]3c3ccc(Cl)cc3)cc12,0.42 °C,0.82 °C,0.12 °C,7.82 °C,0.69 °C,0.03 °C
CC(C(=O)Nc1cc(C#N)ccc1CCCC(=O)O)c1ccc(F)c2ccccc12 (stereo not given),0.96 °C,0.61 °C,0.09 °C,0.53 °C,-0.07 °C,-0.36 °C
NC(=O)c1sc2nc(N3CCC(NC[C@H](O)c4ccccn4)CC3)cc(C(F)(F)F)c2c1N,1.22 °C,1 °C,1.86 °C,0.72 °C,0.39 °C,1.06 °C
CC(C)(O)c1coc(S(=O)(=O)NC(=O)Nc2c3c(cc4c2CCC4)CCC3)c1,0.65 °C,1.24 °C,0.37 °C,0.29 °C,0.43 °C,0.25 °C
CCO[C@@H](Cc1ccc(OCCc2ccc(OS(C)(=O)=O)cc2)cc1)C(=O)O,0.03 °C,0.41 °C,-0.31 °C,-0.58 °C,0.21 °C,0.09 °C
Cn1c(C2(NC(=O)c3ccc(NCC4CCCCC4)nc3)CCC2)nc2ccc(/C=C/C(=O)O)cc21,0.22 °C,0.23 °C,0.38 °C,-1.07 °C,0.02 °C,0.04 °C
CCCCC[C@@](C)(O)/C=C/[C@H]1C(=O)CC(O)C1C/C=C\CCCC(=O)O (stereo not given in full),-0.65 °C,0.16 °C,-0.52 °C,0.15 °C,-0.04 °C,-0.74 °C
CC#CCC(C)[C@H](O)/C=C/[C@@H]1[C@H]2C/C(=C/CCCC(=O)O)C[C@H]2C[C@H]1O (stereo not given in full),-0.29 °C,0.41 °C,0.31 °C,-0.77 °C,0.12 °C,-0.07 °C
CCN1C(=O)c2cc(C)ccc2N(C)c2ncccc21,-0.36 °C,0.32 °C,0.14 °C,-0.36 °C,0.23 °C,0.08 °C
Cc1cc2c(cc(C(=O)N[C@H](CO)c3ccc(S(=O)(=O)CC(=O)O)cc3)n2C)c(Cl)c1Cl,1.12 °C,-0.15 °C,-1.41 °C,-0.78 °C,0.62 °C,3.77 °C
Cc1nccn1-c1ccc(Sc2cccc(C3(C(N)=O)CCOCC3)c2)cc1,-0.23 °C,0.53 °C,-0.21 °C,0.36 °C,0.38 °C,-0.31 °C
COc1cccc(CNc2ccc(S(=O)(=O)Nc3nc4ccccc4s3)cc2)c1O,0.16 °C,0.93 °C,0.86 °C,0.88 °C,-0.57 °C,1.13 °C
CNC(=O)c1ccc(C)c(-n2c(C)cc(OCc3ccc(F)cc3F)c(Br)c2=O)c1,-0.5 °C,-0.88 °C,-0.45 °C,-1.44 °C,-0.46 °C,-1.48 °C
